Data from PubChem BioAssay AID1159580 (chemical genetic matrix, 2015).
The whole screen tested about 5,500 compounds, of which about 2,000 (36%) were called active. Inconclusive results (about 18%) are left out. Cut-off read from the data, not from the text of the source: active = normalized growth mostly below about 0.91 (no sharp cut-off); inconclusive = no clear call, values can overlap the other calls; inactive = mostly above about 0.92. This is one part of the list.

Assay: chemical genetic growth profiling, strain panel (AID 1159580);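 note: tested at 20 µM; growth read once vehicle control cultures reached saturation at 30 °C; 1 = growth at the plate median or of vehicle wells; lower values mean less growth of the strain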
Conditions: S. cerevisiae deletion strains, growth OD

Measured: normalized growth

Cc1cc(=O)c2c(O)c(C)c(O)cc2o1
inactive: locus YAL021C, strain ccr4, active compounds read low 1 | locus YAL026C, strain drs2, active compounds read low 1.04 | locus YAL030W, strain snc1, active compounds read low 1.02 | locus YBL061C, strain skt5, active compounds read low 1.02 | locus YBR009C, strain hhf1, active compounds read low 1.01 | locus YBR021W, strain FUR4, active compounds read low 0.91 | locus YBR023C, strain chs3, active compounds read low 1.03 | locus YBR171W, strain sec66, active compounds read low 1.03 | locus YBR229C, strain ROT2, active compounds read low 1.02 | locus YBR231C, strain swc5, active compounds read low 1.02 | locus YBR279W, strain paf1, active compounds read low 1.01 | locus YCL011C, strain gbp2, active compounds read low 1.04 | locus YCL016C, strain dcc1, active compounds read low 1.01 | locus YCL029C, strain bik1, active compounds read low 0.975 | locus YCL069W, strain vba3, active compounds read low 1.02 | locus YCR088W, strain abp1, active compounds read low 1.02 | locus YDL005C, strain med2, active compounds read low 1.02 | locus YDL035C, strain GPR1, active compounds read low 0.978 | locus YDL040C, strain nat1, active compounds read low 1.01 | locus YDL074C, strain BRE1, active compounds read low 0.973 | locus YDL101C, strain DUN1, active compounds read low 0.991 | locus YDL134C, strain PPH21, active compounds read low 0.983 | locus YDL185W, strain tfp1, active compounds read low 0.983 | locus YDL192W, strain arf1, active compounds read low 0.954 | locus YDR001C, strain nth1, active compounds read low 1.02 | locus YDR069C, strain doa4, active compounds read low 1.02 | locus YDR101C, strain arx1, active compounds read low 0.957 | locus YDR137W, strain rgp1, active compounds read low 1.03 | locus YDR159W, strain sac3, active compounds read low 1.03 | locus YDR162C, strain NBP2, active compounds read low 0.922 | locus YDR195W, strain ref2 1.01 | locus YDR297W, strain sur2, active compounds read low 1.01 | locus YDR318W, strain mcm21, active compounds read low 0.95 | locus YDR334W, strain swr1, active compounds read low 1.01 | locus YDR335W, strain msn5, active compounds read low 1.04 | locus YDR388W, active compounds read low 0.988 | locus YDR392W, strain spt3, active compounds read low 1.04 | locus YDR502C, strain sam2, active compounds read low 0.935 | locus YEL003W, strain gim4, active compounds read low 1.02 | locus YEL037C, strain rad23, active compounds read low 1.03 | locus YEL061C, strain CIN8 (second series), active compounds read low 1.01 | locus YEL061C, strain CIN8, active compounds read low 1 | locus YER015W, strain faa2, active compounds read low 1.02 | locus YER016W, strain bim1, active compounds read low 1.01 | locus YER110C, active compounds read low 0.96 | locus YER111C, strain swi4, active compounds read low 1.03 | locus YER155C, strain BEM2 (second series), active compounds read low 1.04 | locus YER155C, strain BEM2, active compounds read low 1.02 | locus YER167W, strain BCK2, active compounds read low 1.01 | locus YFR010W, strain ubp6, active compounds read low 1.04 | locus YGL078C, strain dbp3, active compounds read low 0.949 | locus YGL086W, strain mad1, active compounds read low 0.967 | locus YGL167C, strain pmr1, active compounds read low 1.03 | locus YGL173C, strain kem1, active compounds read low 1.02 | locus YGL227W, strain vid30, active compounds read low 1.02 | locus YGL240W, strain doc1, active compounds read low 1.01 | locus YGL248W, strain PDE1, active compounds read low 0.997 | locus YGL253W, strain hxk2, active compounds read low 1.02 | locus YGR078C, strain PAC10, active compounds read low 0.963 | locus YGR135W, strain pre9, active compounds read low 0.932 | locus YGR252W, strain gcn5, active compounds read low 0.815 | locus YHR013C, strain ard1, active compounds read low 1.07 | locus YHR027C, strain rpn1, active compounds read low 1.03 | locus YHR079C, strain IRE1 (second series), active compounds read low 0.978 | locus YHR094C, strain hxt1, active compounds read low 0.984 | locus YHR129C, strain ARP1, active compounds read low 1 | locus YHR142W, strain chs7, active compounds read low 1.04 | locus YHR200W, strain rpn10, active compounds read low 0.958 | locus YIL066C, strain RNR3, active compounds read low 1.02 | locus YIL073C, strain SPO22, active compounds read low 0.999 | locus YIL125W, strain kgd1, active compounds read low 0.986 | locus YIR030C, strain dcg1, active compounds read low 0.99 | locus YJL092W, strain hpr5, active compounds read low 1.02 | locus YJL095W, strain BCK1 (second series), active compounds read low 1.02 | locus YJL095W, strain BCK1, active compounds read low 0.934 | locus YJL115W, strain asf1, active compounds read low 1.03 | locus YJL129C, strain trk1, active compounds read low 1.01 | locus YJL134W, strain LCB3, active compounds read low 1.01 | locus YJL154C, strain vps35, active compounds read low 1.03 | locus YJL164C, strain tpk1, active compounds read low 1.01 | locus YJL166W, strain qcr8, active compounds read low 1.01 | locus YJL168C, strain set2, active compounds read low 0.994 | locus YJL187C, strain SWE1 (second series), active compounds read low 0.971
